From PubChem BioAssay (NCATS)
Records with an inconclusive call do not appear. Active and inactive are the calls of the source. Calls come from the whole dose curve; as a rule, active = well fitted inhibition curve with a large enough effect; inconclusive = small, poorly fitted or top-dose-only effect; inactive = no such curve, though single readings can be large or run the other way. Positions of bridges follow the written chain, without caps; N, C: chain ends. Non-standard residues stand in square brackets, D forms with d. Residues, ends and D or L forms follow the SMILES beside them. *: point of attachment. X1 = CCC(C)C(N)C1=NC(C(=O)*)CS1; dOrn = NCCC[C@@H](N)C(=O)O
Potency is the fitted concentration of half-maximal effect.

Experiment: BET inhibitor-based combinations targeting novel dependencies in MECOM-rearranged (r) AML: OCI-AML3 cell line (AID 2202232); note: nearly all actives have a fitted effect of over 35% in size
Details: CellTiter-Glo luminescence, 48 h; Potency: OCI-AML3 viability; series mostly up to 46 µM
How it was run: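 Viability of cells (500 per well) is scored by luminescent CellTiter-Glo at 48 hr post-dosing. Eleven-point titrations are normalized to DMSO and empty controls and reduced to AUC values.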
With `COC(=O)N1CCN(Cc2cccc(NC(=O)Nc3ccc(C)nc3)c2F)CC1` the Potency was “inactive”. With `O=C(O)c1cnn(-c2nc3cc(OC(F)(F)F)c(Cl)cc3[nH]2)c1` the Potency was “inactive”. For `CCC(C)C(N)C1=NC(C(=O)N[C@@H](CC(C)C)C(=O)N[C@H](CCC(=O)O)C(=O)N[C@H](C(=O)N[C@H]2CCCCNC(=O)[C@H](CC(N)=O)NC(=O)[C@@H](CC(=O)O)NC(=O)[C@H](Cc3cnc[nH]3)NC(=O)[C@@H](Cc3ccccc3)NC(=O)[C@H]([C@@H](C)CC)NC(=O)[C@@H](CCCN)NC2=O)[C@@H](C)CC)CS1` (stereo partly drawn) (X1-L[dE]IK[dOrn]I[dF]H[dD]N; lactam 4-C), the Potency was “inactive”. With `O=C(CCCCCCC(=O)Nc1ccccc1)NO` the Potency was 1860 nM (active). With `Nc1ccccc1NC(=O)c1ccc(CNC(=O)OCc2cccnc2)cc1` the Potency was 2350 nM (active).

Experiment: BET inhibitor-based combinations targeting novel dependencies in MECOM-rearranged (r) AML: MV-4-11 cell line (AID 2202233); note: nearly all actives have a fitted effect of over 45% in size
Details: MV-4-11 AML viability, CellTiter-Glo luminescence, 48 h; series mostly up to 46 µM
How it was run: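 Using pin-tool transfer, drugs were added in 11 doses to cells (500/well), incubated 48 hr, and assessed with CellTiter-Glo. Z-AUC is a mean-centring transformation applied separately to each screened line.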
In the case of `COc1cccc2cc(-c3nc(C4CCC(C(=O)O)CC4)n4ncnc(N)c34)[nH]c12` (stereo not drawn), the Potency is reported as 833 nM (active). For `CC1(C)CC(=O)c2c(C(F)(F)F)nn(-c3ccc(C(N)=O)c(NC4CCC(OC(=O)CN)CC4)c3)c2C1` (stereo not drawn), the Potency was 59 nM (active). In the case of `O=C(O)c1cnn(-c2nc3cc(OC(F)(F)F)c(Cl)cc3[nH]2)c1`, the Potency is reported as “inactive”. For `CCC(C)C(N)C1=NC(C(=O)N[C@@H](CC(C)C)C(=O)N[C@H](CCC(=O)O)C(=O)N[C@H](C(=O)N[C@H]2CCCCNC(=O)[C@H](CC(N)=O)NC(=O)[C@@H](CC(=O)O)NC(=O)[C@H](Cc3cnc[nH]3)NC(=O)[C@@H](Cc3ccccc3)NC(=O)[C@H]([C@@H](C)CC)NC(=O)[C@@H](CCCN)NC2=O)[C@@H](C)CC)CS1` (stereo partly drawn) (X1-L[dE]IK[dOrn]I[dF]H[dD]N; lactam 4-C), the Potency was “inactive”. In the case of `Cc1ncc(-c2ccnc(Nc3ccc(S(C)(=O)=O)cc3)n2)n1C(C)C`, the Potency is reported as 590 nM (active). In the case of `O=C(CCCCCCC(=O)Nc1ccccc1)NO`, the Potency is reported as 742 nM (active). In the case of `COc1cc(Nc2ncc(F)c(Nc3ccc4c(n3)NC(=O)C(C)(C)O4)n2)cc(OC)c1OC`, the Potency is reported as 148 nM (active). For `CC(C)C[C@H](NC(=O)[C@@H](NC(=O)c1cccc(-c2ccccc2)n1)[C@@H](C)O)B(O)O`, the Potency was 51.2 nM (active).
